Screen size: about 52,000 compounds; about 1,700 (3.3%) were called active. This is one part of a sample in which actives are shown more often than they occur. Rule as the data show it: active = survival mostly below about 52% (no sharp cut-off); inactive = mostly above about 56%.
These compounds were tested on Wild type (assay: growth inhibition of S. aureus wild type versus tarO mutant, primary screen, teichoic acid synthesis inhibitors, RN4220, OD600 (AID 463173)). Conditions: S. aureus RN4220 wild type/DeltatarO growth, OD600, 18 h, stronger effect = lower value, screened at 18.75 µg/mL (by protocol).

SMILES	survival
COc1ccc(NC(=O)c2ccco2)cc1NC(=O)C(C)C	90% (inactive)
Cc1cn2c(=O)cc(COC(=O)c3ccc(NC(=O)C(C)Oc4ccccc4)cc3)nc2s1 (configuration not stated)	0% (active)
O=C(CN1C(=O)C(c2ccc(F)cc2)=NC12CCCCCC2)Nc1ccc(F)c(Cl)c1	76% (inactive)
COc1cc(NC(=O)Cn2nc(C(F)(F)F)c3c2CCCC3)c(OC)cc1Cl	87% (inactive)
CCCn1c(CNC(=O)c2ccc(F)cc2)nc2ccccc21	69% (inactive)
Cc1ccccc1-c1nc2scc(CCNC(=O)C(=O)Nc3ccc(F)cc3F)n2n1	-4% (active)
Cc1ccc(Cl)cc1N1CCN(C(=O)c2cc3ccc4cccnc4c3[nH]2)CC1	129% (inactive)
Cc1ccc(S(=O)(=O)c2nc(-c3ccco3)oc2SC(C)C)cc1	49% (inactive)
CCc1cccc(NC(=O)CSc2ncc3c(n2)-c2ccccc2N(CC)S3(=O)=O)c1	95% (inactive)
Cc1cccc(-n2cnc3cc(C(=O)NC4CCCCCC4)ccc32)c1	124% (inactive)
CN(C)c1ccc(CNC(=O)C2CCN(S(=O)(=O)c3cn(C)cn3)CC2)cc1	-2% (active)
Cc1cccc(NC(=O)CSc2nc3n[nH]c(C)c3c(=N)n2-c2cccc(Cl)c2)c1	14% (active)
CCOC(=O)c1cnc2c(ccc3ccccc32)c1Nc1ccccc1OCC	109% (inactive)
Cc1ccc(-c2[nH]c3ccccc3c2SCCNC(=O)c2ccc(S(=O)(=O)N3CCOCC3)cc2)cc1	81% (inactive)
Nc1ccc(S(=O)(=O)N2CCSC2C(=O)O)cc1 (configuration not stated)	101% (inactive)
COc1ccc(-c2noc(-c3ccccc3NC(=O)c3cc(OC)c(OC)c(OC)c3)n2)cc1	79% (inactive)
COc1cccc(NC(=O)CSc2nc3c([nH]c4ccccc43)c(=O)n2-c2ccccc2)c1	67% (inactive)
CCCCNc1nc2c(c(=O)n(Cc3ccccc3)c(=O)n2C)n1C	67% (inactive)
O=C(Nc1cccc2cccnc12)c1ccc(-c2cccc(Cl)c2)o1	0% (active)

SMILES	survival
CCc1ccccc1NC(=O)CSc1nnc2ccc3ccccc3n12	80% (inactive)
CC1=C(c2ccc(C)c(C)c2)S(=O)(=O)N=C1N1CCC(C(=O)N2CCC(C)CC2)CC1	81% (inactive)
CCN(CC)C(=O)c1ccc(Nc2nnc(-c3ccc(C)c(S(=O)(=O)NC)c3)c3ccccc23)cc1	79% (inactive)
Cc1nccn1S(=O)(=O)c1c(C(C)C)cc(C(C)C)cc1C(C)C	119% (inactive)
CCOC(=O)c1c(SCC(=O)Nc2nc3ccc(C)cc3s2)nc(=O)[nH]c1C	81% (inactive)
COc1cccc(OCc2nc3ccccc3n2CCOc2ccccc2)c1	74% (inactive)
Cc1ccc(S(=O)(=O)NCC2CCC(C(=O)NCc3ccc(F)cc3)CC2)cc1 (configuration not stated)	75% (inactive)
CCc1nc(-c2cc(S(=O)(=O)N3CCN(c4ccccc4OC)CC3)ccc2OC)no1	69% (inactive)
COc1ccc(CCNC(=O)CCn2c(=O)c3ccccc3n(Cc3ccccc3)c2=O)cc1OC	97% (inactive)
CCOCCc1nn2c(=O)cc(COC(=O)c3ccc(NC(=O)c4cccs4)cc3)nc2s1	118% (inactive)
COc1cc(C(=O)N(Cc2cccnc2)c2nc3cc(C)c(C)cc3s2)cc(OC)c1OC	22% (inactive)
CCCN(CCC)C(=O)c1cc2c(=O)n3cccc(C)c3nc2s1	80% (inactive)
O=C(Nc1ccccc1F)c1oc2ccccc2c1NC(=O)c1c(F)cccc1F	53% (inactive)
CCOC(=O)c1c(-c2ccccc2)oc2ccc(NS(=O)(=O)c3ccccc3)cc12	7% (active)
COc1ccc(Cc2nc3ccc(C(=O)NCCc4ccc(OC)c(OC)c4)cc3o2)cc1	68% (inactive)
Cc1ccc2c(c1)-c1ncc(C(=O)c3cc(Br)ccc3O)cc1CO2	56% (inactive)
Nc1nn(-c2ccccc2)nc1C(=O)OCc1ccccc1Br	-2% (active)
COC(=O)c1sc2cccc(F)c2c1S(=O)(=O)Nc1ccc(C)cc1Cl	63% (inactive)
CC(=O)Nc1ccc(NS(=O)(=O)c2c(C(=O)N3CCC(C)CC3)c(C)n(C)c2C)cc1	-3% (active)

SMILES	survival
CCC(C(=O)Nc1nnc2n1CCS2)c1ccccc1 (configuration not stated)	66% (inactive)
CCC(=O)n1c2c(c3ccccc31)Nc1ccccc1N2	105% (inactive)
CCOC(=O)c1cnc2c(ccc3ccccc32)c1Nc1ccc(OC)c(OC)c1	5% (active)
O=C(CCCn1c(=O)c2cccn2c2ccccc21)NCc1ccccc1Br	55% (inactive)
CCC(CC)C(=O)Nc1cc(-c2cn3cccnc3n2)ccc1OC	117% (inactive)
CCOc1cc(C2CC(=O)Nc3cc4c(cc32)OCCO4)ccc1O (configuration not stated)	78% (inactive)
Cc1cccc2nc(-c3ccccn3)c(Nc3ccc(F)cc3)n12	4% (active)
CCN(C(=O)Cn1nc(Cc2cccnc2)c2ccccc2c1=O)c1cc(C)ccc1C	83% (inactive)
COc1ccccc1CCNC(=O)c1cc2c(=O)n3cccc(C)c3nc2n1C	85% (inactive)
COc1ccccc1N1CCN(c2ncnc3c2cnn3-c2ccc(C)cc2)CC1	63% (inactive)
O=C(NCc1ccccc1F)C(=O)NCC(c1ccc2c(c1)OCO2)N1CCOCC1 (configuration not stated)	71% (inactive)
CC1CCN(C(=O)Cn2c(SCC(=O)NC(C)(C)C)nc3ccccc32)CC1	102% (inactive)
CCCC(=O)Nc1cc(-c2nnc3c4ccccc4c(C)nn23)ccc1C	72% (inactive)
Cn1ccc2cc(S(=O)(=O)N3CCN(C(=O)Nc4cccc(F)c4)CC3)ccc21	74% (inactive)
O=C(Nc1ccc(F)cc1)Nc1csc2c1CCCC2	12% (inactive)
CC1CCc2onc(C(=O)N3CCN(c4cccc(Cl)c4)CC3)c2C1 (configuration not stated)	88% (inactive)
Cc1ccc(NCc2nc3ccccc3n2CCOc2ccccc2)cc1	-20% (active)
COc1ccc(C)cc1-n1c(-c2ccc(Cl)cc2)cc2c1CC(C)(C)CC2=O	94% (inactive)
COc1cccc(CNC(=O)c2cc(-c3ccc(Cl)cc3)n[nH]2)c1	136% (inactive)

Source: PubChem BioAssay AID463173 (ICCB-Longwood Screening Facility, Harvard Medical School, 2010)
